# In PubChem BioAssay (NCATS):
# Results filed as inconclusive are left out. Calls of active or inactive are those of the source. Unless noted, calls come from the whole dose curve; as a rule, active = well fitted curve in the direction sought with a large enough effect; inconclusive = small, poorly fitted or top-dose-only effect, or another doubt; inactive = no such curve, though single readings can be large; an effect the other way counts as inactive or inconclusive.
# How the values were obtained:
# [1] = HEK293 18hr Apoptosis Induction qHTS against the NCATS CANVASS Library (AID 1347357)
# Procedure, shortened: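 Cells seeded at 500/well in DMEM + 10% FBS. Compounds pinned, 11 concentrations. 18 h, 37 degrees C/5% CO2. Caspase-Glo 3/7 added, 15 min RT dark, luminescence read.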
# [2] = HPAF-II 12hr Apoptosis Induction qHTS against the NCATS CANVASS Library (AID 1347358)
# Procedure, shortened: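 HPAF-II cells (500/well, DMEM + 10% FBS) were exposed to compounds for 12 hours at 37 degrees C. Caspase-3/7 activity was then read by Caspase-Glo 3/7 luminescence after 15 min at room temperature.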
# [3] = HEK293 24hr Apoptosis Induction qHTS against the NCATS CANVASS Library (AID 1347359)
# Procedure, shortened: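 Caspase-3/7 activation measured as luminescence from the DEVD-based Caspase-Glo reagent, 15 min at room temperature, following 24-hour compound treatment of HEK293 cells.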
# [4] = HEK293 12hr Apoptosis Induction qHTS against the NCATS CANVASS Library (AID 1347361)
# Procedure, shortened: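 Cells are seeded, dosed with an 11-point compound series and incubated 12 hours. Caspase-3/7 activity is detected by luminescent DEVD-substrate reagent after 15 minutes at room temperature.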
# [5] = tested on: NAD(P)H diaphorase (Clostridium kluyveri); experiment: Diaphorse counterscreen qHTS: Assay Interference Panel against the NCATS CANVASS Library (AID 1347362)
# Procedure, shortened: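 Counterscreen for coupling-enzyme interference: resorufin fluorescence from resazurin/NADH turnover, read after 5 min at room temperature. Compounds were tested over an 11-point series after 15 min dark preincubation with diaphorase in PBS-Tween.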
# [6] = biological target: Luciferin 4-monooxygenase (Photinus pyralis) (UniProt P08659); experiment: Firefly luciferase counterscreen qHTS: Assay Interference Panel against the NCATS CANVASS Library (AID 1347363)
# Sequence of Luciferin 4-monooxygenase (Photinus pyralis) (P08659 whole entry, looked up): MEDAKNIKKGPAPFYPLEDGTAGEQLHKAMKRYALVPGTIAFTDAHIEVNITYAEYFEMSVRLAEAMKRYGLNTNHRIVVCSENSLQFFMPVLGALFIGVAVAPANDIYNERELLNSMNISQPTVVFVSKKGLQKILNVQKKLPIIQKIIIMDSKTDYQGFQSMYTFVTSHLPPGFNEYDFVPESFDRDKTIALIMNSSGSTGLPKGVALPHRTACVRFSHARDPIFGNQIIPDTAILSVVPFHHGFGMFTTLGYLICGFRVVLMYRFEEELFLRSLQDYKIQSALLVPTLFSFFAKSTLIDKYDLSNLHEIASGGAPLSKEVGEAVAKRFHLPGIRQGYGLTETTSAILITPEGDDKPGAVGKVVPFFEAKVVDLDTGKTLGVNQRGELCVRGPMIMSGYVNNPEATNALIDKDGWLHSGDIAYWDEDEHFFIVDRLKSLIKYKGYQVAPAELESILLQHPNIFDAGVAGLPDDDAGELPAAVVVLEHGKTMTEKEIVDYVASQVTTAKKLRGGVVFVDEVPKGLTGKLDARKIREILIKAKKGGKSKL
# Procedure, shortened: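 Luminescence inhibition readout: compounds (11-point qHTS) sat 15 min at room temperature with substrate mix (0.013 mM luciferin and ATP), then firefly luciferase was added and signal read 5 min later.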
# [7] = KB-3-1 Cancer Cell Toxicity qHTS against the NCATS CANVASS Library (AID 1347366)
# Procedure, shortened: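 Luminescence from CellTiter-Glo (10 min, room temperature) measured KB-3-1 viability after 72 hr compound exposure at 37C. Cells were seeded at 500/well and tested in an 11-point series.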
# [8] = MCF7 Cancer Cell Toxicity qHTS against the NCATS CANVASS Library (AID 1347369)
# Procedure, shortened: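 Cells seeded at 500/well, then compound pinned. Plates incubated 72 hr at 37C, 5% CO2. CellTiterGlo added; luminescence read.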
# [9] = qHTS for ATAD5 Antagonist screened against the NCATS CANVASS Library (AID 1347370)
# Procedure, shortened: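 HEK293T cells with a stably integrated ATAD5-controlled luciferase reporter were exposed to compounds (11-pt) alongside 10 uM 5-fluorouridine as ATAD5 stabilizer for 16hr at 37C. Viability was read by CellTiter-Fluor fluorescence, then ATAD5 by luminescence.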
# [10] = biological target: Nuclear receptor subfamily 1 group I member 3 (Homo sapiens) (UniProt Q14994); experiment: qHTS for Constitutive Androstane Receptor (CAR) Antagonist screened against the NCATS CANVASS Library (AID 1347372)
# Sequence of Nuclear receptor subfamily 1 group I member 3 (Homo sapiens) (Q14994 whole entry, looked up): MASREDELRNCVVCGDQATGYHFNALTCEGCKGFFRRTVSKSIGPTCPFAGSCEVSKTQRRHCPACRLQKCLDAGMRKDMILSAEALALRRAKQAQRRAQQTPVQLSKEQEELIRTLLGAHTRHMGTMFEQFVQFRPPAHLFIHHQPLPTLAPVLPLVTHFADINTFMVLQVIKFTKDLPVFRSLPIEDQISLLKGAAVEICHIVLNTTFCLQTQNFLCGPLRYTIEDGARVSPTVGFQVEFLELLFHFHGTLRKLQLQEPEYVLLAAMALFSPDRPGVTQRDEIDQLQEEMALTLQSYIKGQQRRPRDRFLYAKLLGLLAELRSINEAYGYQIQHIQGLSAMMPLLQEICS
# Procedure, shortened: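 HepG2-CYP2B6-hCAR double-stable cells plated, 4hr attach; cpd pin-transferred; CITCO 50 nM final; 24hr 37C/5% CO2; CellTiter-Fluor 1hr (fluorescence), then ONE-Glo luminescence.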
# [11] = biological target: Nuclear receptor subfamily 1 group I member 3 (Homo sapiens) (UniProt Q14994); experiment: qHTS for Constitutive Androstane Receptor (CAR) Agonist screened against the NCATS CANVASS Library (AID 1347373)
# Procedure, shortened: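 HepG2 cells stably expressing hCAR and a CYP2B6-2.2kb luciferase reporter were treated for 24hr at 37C with compounds (11-point qHTS) in the presence of 1.5uM PK11195. Reporter activation was read by ONE-Glo luminescence.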
# [12] = qHTS for Hypoxia signaling pathway (HIF-1) antagonists against the NCATS CANVASS Library (AID 1347374)
# Procedure, shortened: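 HRE-bla ME-180 cells (2,000/well, 0.5% dialyzed FBS) were pre-incubated 5 h, then given an 11-point compound series plus CoCl2 (60 uM solution as added) for 17 h at 37C. CCF4 β-lactamase read (ex 405, em 460/530 nm) after 2 h at RT.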
# [13] = DH5-alpha competent E. coli microbial cell viability qHTS against the NCATS CANVASS Library (AID 1347377); conditions: outcome: at 46.1 µM (top of the series)
# Procedure, shortened: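 DH5-alpha E. coli suspension (0.9 OD culture diluted to 0.2 OD) exposed to compounds in an 11-point series, overnight at 37C, 5% CO2. Viability read as ATP by BacTiter-Glo luminescence after 20 min at room temperature.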
# [14] = qHTS for H2AX Agonists against the NCATS CANVASS Library (AID 1347378)
# Procedure, shortened: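 CHO-K1, 1000 cells/well, o/n 37C; cpd several conc, 3 hr 37C, 0.76% DMSO; lyse 30 min RT; cryptate anti-pH2AX(S139) + d2 anti-H2AX, 24 hr RT; HTRF 665/620.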
# [15] = Inflammasome Signaling qHTS Counterscreen: IL-1-beta AlphaLISA counterscreen against the NCATS CANVASS Library (AID 1347381)
# Procedure, shortened: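 To flag interference with the AlphaLISA read-out, a known amount of purified IL-1-beta (4 pg) replaced cell supernatant. Detection used anti-IL-1-beta acceptor beads, biotinylated antibody and streptavidin donor beads at room temperature.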
# [16] = Cytotoxicity qHTS for assessment of Hepg2 cells membrane integrity screened against the NCATS CANVASS Library (AID 1347387)
# Procedure, shortened: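 HepG2 cells (2000/well) attached overnight at 37C, then received compounds in an 11-point series at 0.59 nM - 46 uM final for 5 hr. LDH release was detected fluorometrically (ex 560/em 590 nm) with CytoTox-ONE reagent after 10 min at room temperature.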
# [17] = qHTS for Activators of p53 Stress Response Pathway screened against the NCATS CANVASS Library (AID 1347388)
# Procedure, shortened: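 Beta-lactamase reporter driven by p53 response elements in HCT-116 cells, read as the 460 nm/530 nm emission ratio after CCF4 loading, following 16 h of exposure to an 11-point series. Cell viability was measured in the same wells by CellTiter-Glo luminescence.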
# [18] = qHTS assay for small molecule disruptors of mitochondrial membrane potential screened against the NCATS CANVASS Library (AID 1347389)
# Procedure, shortened: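 HepG2 cells (2,000/well) were plated overnight at 37C, exposed to compound for 1 hr at 37C/5% CO2, then loaded with Mito-MPS dye for 30 min. Depolarization was read as a drop in red (590 nm) to green (535 nm) fluorescence ratio.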
# [19] = qHTS for activators of dead-cell proteases activity screened against the NCATS CANVASS Library (AID 1347392)
# Procedure, shortened: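 Compounds are pin-transferred onto attached HepG2 cells, giving 11 final concentrations. After 5 h at 37C, AAF-aminoluciferin reagent is added and luminescence is recorded at room temperature.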
# [20] = qHTS for inhibitors of ER calcium dysfunction: SERCaMP assay screened against the NCATS CANVASS Library (AID 1347393)
# Procedure, shortened: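 Thapsigargin-induced ER calcium depletion drives GLuc-SERCaMP secretion from SH-SY5Y cells; compounds given 16 h beforehand were scored by lowered coelenterazine luminescence after 4 h challenge.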
# [21] = Vero-766 cells viability qHTS against the NCATS CANVASS Library: Counterscreen for Zika virus inhibition assay (AID 1347394)
# Procedure, shortened: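 Vero 766, no virus; 1000 cells/well; o/n attach; cpd 11-pt; 72 h, 37C, 5% CO2; CTG luminescence; cell-free media wells = 100% inhibition.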
# [22] = qHTS for inhibitors of Wild type Zika virus screened against the NCATS CANVASS Library (AID 1347396)
# Procedure, shortened: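 Luminescent CellTiter Glo read-out of virus-induced cytotoxicity, 72 h post-infection, in Vero 766 cells. Compounds were tested at 11 concentrations; uninfected, vehicle-treated wells defined 100% inhibition.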
# [23] = Redox Reaction Profiling qHTS: Assay Interference Panel against the NCATS CANVASS Library (AID 1347401)
# Procedure, shortened: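 Cell-free redox surrogate: 5 uM resazurin + 200 uM DTT, 50 mM HEPES pH 7.3/50 mM NaCl; cpds pinned, 11-pt qHTS; Ex525/Em598 read t0 and t=15 min, dark.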
# [24] = qHTS for inhibitors of Rabies Virus screened against the NCATS CANVASS Library (AID 1347402; calls by dose curve)
# [25] = Primary qHTS for small molecule stabilizers of the endoplasmic reticulum resident proteome: Secreted ER Calcium Modulated Protein (SERCaMP) assay (AID 1508630)
# Procedure, shortened: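 GLuc-SERCaMP-expressing SH-SY5Y cells, pretreated 16 h with compound, are challenged with thapsigargin to empty ER calcium stores; after 4 h, coelenterazine is added directly to the medium and luminescence is imaged.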
structure (smiles),measurement,setting,value
COc1ccc2c3c([nH]c2c1)C(C)=NCC3,Potency,[1],inactive
same,outcome,[2],inactive
same,Potency,[3],inactive
same,Potency,[4],inactive
same,outcome,[5],inactive
same,outcome,[6],inactive
same,Potency,[7],inactive
same,Potency,[8],inactive
same,Potency,[9],16.6 µM (active)
same,Potency,[10],inactive
same,outcome,[11],inactive
same,Potency,[12],inactive
same,outcome,[13],inactive
same,Potency,[14],inactive
same,outcome,[15],inactive
same,outcome,[16],inactive
same,Potency,[17],18.6 µM (active)
same,Potency,[18],inactive
same,Potency,[19],inactive
same,Potency,[20],27.2 µM (active)
same,Potency,[21],inactive
same,Potency,[22],inactive
same,Potency,[23],inactive
same,outcome,[24],inactive
same,Potency,[25],inactive
